Measured values published in PubChem BioAssay AID1220 (Sanford-Burnham Center for Chemical Genomics, 2008).
Hit rate of the full screen: of about 190,000 compounds, about 1,300 (0.68%) were called active. No stated cut-off is given here; in the data, active means inhibition above about 50%; inactive means the rest. Only a selection was taken, and actives are over-represented in it overall.

target: Mannose-6-phosphate isomerase (Homo sapiens) (UniProt P34949); assay: MPI inhibition at elevated mannose 6-phosphate – biochemical, fluorescence intensity, high mannose 6-phosphate, primary screen (AID 1220); details: recombinant PMI enzyme, coupled fluorescence intensity; at 20 µM; stronger effect = higher value
Sequence (P34949 whole entry, looked up): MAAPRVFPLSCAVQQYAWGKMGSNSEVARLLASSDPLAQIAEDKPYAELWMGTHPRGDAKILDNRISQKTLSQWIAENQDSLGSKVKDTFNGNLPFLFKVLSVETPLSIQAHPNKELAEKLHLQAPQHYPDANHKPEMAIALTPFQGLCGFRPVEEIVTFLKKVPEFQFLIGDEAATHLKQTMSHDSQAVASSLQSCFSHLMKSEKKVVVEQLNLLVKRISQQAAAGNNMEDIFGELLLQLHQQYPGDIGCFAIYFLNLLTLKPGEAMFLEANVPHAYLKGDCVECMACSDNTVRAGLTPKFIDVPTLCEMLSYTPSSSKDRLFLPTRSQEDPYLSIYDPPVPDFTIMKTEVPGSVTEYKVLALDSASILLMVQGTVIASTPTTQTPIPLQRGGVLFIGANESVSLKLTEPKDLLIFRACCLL

| SMILES | inhibition |
| --- | --- |
| O=C(CCOc1ccccc1)Nc1cccc(S(=O)(=O)Nc2ccccc2Cl)c1 | 13.1% (inactive) |
| Cc1c(NC(=S)NC(NC(=O)C(C)C)C(Cl)(Cl)Cl)c(=O)n(-c2ccccc2)n1C (configuration not stated) | 1.4% (inactive) |
| CC(C)C(=O)NC(c1ccccc1)c1cc([N+](=O)[O-])c2cccnc2c1O (configuration not stated) | 60.9% (active) |
| Cc1[nH][nH]c(=O)c1C(c1c(C)[nH][nH]c1=O)c1cn(Cc2cccc3ccccc23)c2ccccc12 | 56% (active) |
| O=C(NC(=S)Nc1ccc2c(c1)C(=O)c1ccccc1C2=O)c1ccc(F)cc1 | -25.8% (inactive) |
| O=C(Cc1c(Cl)cccc1Cl)NC1=NCCS1 | -5.2% (inactive) |
| CN1C(=O)c2ccccc2N(C)C1c1cccs1 (configuration not stated) | 10% (inactive) |
| NC(=O)C1CCN(C(=O)c2cc3n(n2)C(C(F)(F)F)CC(c2ccco2)N3)CC1 (configuration not stated) | 0.3% (inactive) |
| NC(=O)C1=C[C@H](c2csc3ccccc23)C[C@H](OCCCCO)O1 | 63.4% (active) |
| O=c1c2c(nc3nc(NCc4cccc5ccccc45)[nH]n13)CCC2 | 55.7% (active) |
| O=C(Nc1ccc2c(c1)OCO2)Nc1ccc2c(c1)OCO2 | 15.8% (inactive) |
| CCOc1cc(-c2conc2N)cc(OCC)c1OCC | 4.6% (inactive) |
| Cc1nc2sccn2c1P(c1c(C)nc2sccn12)c1c(C)nc2sccn12 | -5.7% (inactive) |
| CC(C)c1onc(C(=O)NCc2cccs2)c1[N+](=O)[O-] | -6.7% (inactive) |
| COc1ccc(N(C(=O)Cn2nnc3ccccc32)C(C(=O)NC(C)(C)C)c2ccc(OC)c(O)c2)cc1 (configuration not stated) | -4% (inactive) |
| CC(=O)N1C(=O)/C(=C2\SC(=S)N(NC(=O)c3ccc(O)cc3)C2=O)c2ccccc21 | 56.1% (active) |
| CCc1cccc(NC(=O)Cn2cc(C=O)c3ccccc32)c1 | -9.7% (inactive) |
| COc1cc(C2CC(=O)N3CN(Cc4ccccc4)CSC3=C2C#N)ccc1OCc1ccccc1 (configuration not stated) | 66.3% (active) |
| CN(C)C=Nc1ncc2c3ccccc3n(CCN(C)C)c2c1C#N | 17.9% (inactive) |
| CC1(C)Cc2ccccc2/C(=C/C(=O)N2CCCCCC2)N1 | -22.6% (inactive) |
| N#C/C(=N\Nc1cc(Cl)cc(Cl)c1)c1nnc2n1CCCCC2 | 14.3% (inactive) |
| Cc1cccc(C)c1NS(=O)(=O)c1ccc2c(c1)C(=O)c1ccccc1C2=O | 21% (inactive) |
| COc1ccc2o/c(=N/NC(=S)Nc3ccccc3)c(C(N)=O)cc2c1 | 7.1% (inactive) |
| CC(NC(=O)C1CCCN1C(=O)OCc1ccccc1)c1ccccc1 (configuration not stated) | -0.5% (inactive) |
| CCOc1c(OC(C)=O)ccc(/C=C/c2ccc3cccc(OC)c3n2)c1[N+](=O)[O-] | 11.3% (inactive) |
| CC(CCn1cccn1)NC(=O)c1cc(COc2ccc(F)cc2F)on1 (configuration not stated) | 7.7% (inactive) |

| SMILES | inhibition |
| --- | --- |
| CCOC(=O)c1cc2c(ccn2C)n1Cc1ccccc1Cl | 50.5% (active) |
| Cc1ccc(/C=C2\C(=O)ON=C2c2ccccc2)o1 | 5.3% (inactive) |
| CC(C)Cc1ccc(/C=C/C(=O)N2CCCCC2)cc1 | 9.7% (inactive) |
| COc1cc(/C=C(\C#N)c2nc3ccc(C)cc3[nH]2)c([N+](=O)[O-])cc1OC | 47.8% (inactive) |
| CCCC(O)(c1ccc(Cl)cc1)C(CN1CCOCC1)c1ccccc1 (configuration not stated) | 5.2% (inactive) |
| O=S(=O)(Nc1ccc(N2CCCCC2)cc1)c1ccccc1 | 0.6% (inactive) |
| OCCCNC(=S)Nc1ccc2nccnc2c1 | 53.9% (active) |
| O=C(/C=C/c1cccc(OCc2ccccc2)c1)c1cccnc1 | -18.2% (inactive) |
| CC1=CC(C)(C)N(C(=O)CNC2CCCCC2)c2cc(C)ccc21 | 2.1% (inactive) |
| O=S(=O)(c1ccc(Cl)cc1)N1CCN(Cc2ccc(O)c3ncccc23)CC1 | 45.3% (inactive) |
| Cc1ccc(S(=O)(=O)c2c(N)n(Cc3ccco3)c3nc4ccccc4nc23)cc1 | -3.1% (inactive) |
| CCN(CC)P(=O)(Nc1ccc(C)cc1Br)c1ccc(N(C)C)cc1NC(=O)c1ccco1 (configuration not stated) | 53% (active) |
| S=C(Nc1cccc2ccccc12)NC1CCCCC1 | 48.3% (inactive) |
| CCOc1ccccc1-c1c2cc(O)c(=O)cc-2oc2cc(O)c(O)cc12 | 42% (inactive) |
| Cc1ccc2cccc(OC(=O)/C=C\c3ccccc3)c2n1 | 60.1% (active) |
| CC(C)c1ccc(S(=O)(=O)/N=C2/C=C(Sc3ncn[nH]3)C(=O)c3ccccc32)cc1 | 80% (active) |
| COc1ccc(N2C(C(C)=O)=NN(c3ccccc3)C2c2cccs2)cc1 (configuration not stated) | 10.7% (inactive) |
| CCN(CC)S(=O)(=O)c1ccc(C(=O)OCn2c(SC)nnc(C)c2=O)cc1 | 12.1% (inactive) |
| CC1(C)CC(=O)c2cnc3c(C#N)cnn3c2C1 | 6.6% (inactive) |
| COc1ccc(NC(=S)N(CCN2CCOCC2)Cc2cc3cc4c(cc3[nH]c2=O)OCO4)cc1 | 14.7% (inactive) |
| CCC(C)(C)NC(=O)c1cc(C(=O)OC)cc([N+](=O)[O-])c1 | -6.6% (inactive) |
| O=C(N/N=C/c1cc2c3c(c1O)CCCN3CCC2)c1ccccc1O | 50.2% (active) |
| CCCN1C2CCCC1CC(NC(=O)c1ccccc1OCC)C2 (configuration not stated) | 0% (inactive) |
| Cc1oc(/N=C/c2ccccc2O)c(C#N)c1C | -16.8% (inactive) |
| O=C1C(Nc2ccccc2)=C/C(=N/S(=O)(=O)c2cccs2)c2ccccc21 | 40.7% (inactive) |
| Cc1cccc(N=C2NN=C(c3c(C)[nH]c4ccccc34)CS2)c1 | -7% (inactive) |

| SMILES | inhibition |
| --- | --- |
| O=c1/c(=C/c2ccc(CNS(=O)(=O)c3ccccc3)o2)sc2n1CCN=2 | 13.7% (inactive) |
| CSc1ccc(/C=N/NC(=O)CNc2cccc3ccccc23)cc1 | 17.1% (inactive) |
| CCn1c(CSCc2ccc(Cl)cc2)n[nH]c1=S | -10.7% (inactive) |
| CCOc1ccc(C(=O)N[C@H](C(=O)Nc2ccc(OC)c(S(=O)(=O)N3CCOCC3)c2)C(C)C)cc1 | 10.3% (inactive) |
| CCC(=O)Nc1c(C#N)c2nc3ccccc3nc2n1C1CCCCC1 | 17.4% (inactive) |
| CCN(CC)S(=O)(=O)c1cccc(C(=O)N/N=C/c2ccc(OC)c(O)c2)c1 | 6.1% (inactive) |
| O=C(COC(=O)/C=C/c1cccc([N+](=O)[O-])c1)NCCCN1CCCC1=O | -2.9% (inactive) |
| Cc1noc(C)c1S(=O)(=O)Nc1ccc(C(=O)NCCc2ccccc2)cc1 | 3.4% (inactive) |
| CCOc1cc(NC(=S)NCC2CCCO2)c(OCC)cc1NC(=O)c1cccc(F)c1 (configuration not stated) | 53.7% (active) |
| Cc1ccc(N=Cc2ccc(N(C)C)cc2)cc1C | 10% (inactive) |
| CCOC(=O)C(C(=O)OCC)c1cc(Br)c2noc3c2c1C(=O)c1ccccc1-3 | 52.1% (active) |
| CC(=O)c1cc2c(C)c(C(=O)c3ccccc3)oc2cc1O | 8.2% (inactive) |
| O=S(=O)(c1ccc(Br)cc1)N1CCN=C1SCc1cccnc1 | 0.3% (inactive) |
| CCC(=O)NCCNc1nc2cc(C)cc(C)c2cc1C#N | 12.8% (inactive) |
| Cc1nn2c(=O)c(NC(=O)c3ccc(Cl)cc3)cnc2s1 | 0.6% (inactive) |
| COc1ccc(C(=O)CCN2CCN(c3ccccc3F)CC2)cc1 | 17.7% (inactive) |
| CCOc1cc(/C=C2/C(=O)N(c3ccccc3)N=C2C)ccc1OC(=O)c1cccs1 | 17% (inactive) |
| Cc1cc(N)ccc1-n1c(C)ccc1C | 69.4% (active) |
| O=C(NCC(c1cccnc1)N1CCN(c2ccccc2)CC1)C1CCCCC1 (configuration not stated) | 8.8% (inactive) |
| COc1cc(C=C(c2nc3ccccc3s2)c2nc3ccccc3s2)ccc1O | 34.4% (inactive) |
| CCCCNC(=O)N(C)c1nc2ccccc2s1 | -3.1% (inactive) |
| Cc1cccc(C(=O)NC(NCCc2ccccc2)C(Cl)(Cl)Cl)c1 (configuration not stated) | 1.5% (inactive) |
| Cc1ccc2c(Cl)cc(Cl)c(OCC(=O)N3CCCC3)c2n1 | 54.6% (active) |
| COc1ccc(CCC(=O)NNC(=S)NCc2ccc(F)cc2)cc1 | 1.2% (inactive) |
| CC(=O)NC(c1ccc([N+](=O)[O-])cc1)c1c(O)ccc2ccccc12 (configuration not stated) | 34.2% (inactive) |
| O=C(Nc1cccc2ccccc12)N1CCN(c2ccccc2)CC1 | 15.4% (inactive) |

| SMILES | inhibition |
| --- | --- |
| CC(C)CC[n+]1ccn(C2=C([O-])c3ccccc3C(=O)/C2=N\S(=O)(=O)c2ccccc2)c1 | 47% (inactive) |
| Cc1cccc(NS(=O)(=O)c2ccc(Br)s2)n1 | -4.4% (inactive) |
| COc1ccc(-n2ccnc2SCC(=O)NCc2ccco2)c(OC)c1 | 5.5% (inactive) |
| COc1cccc(OC)c1C(=O)Nc1ccc(NC(=O)c2ccco2)cc1 | 3.3% (inactive) |
| O=C(CSc1nnc(COc2ccccc2)n1Cc1ccco1)NCc1ccco1 | 2.2% (inactive) |
| Cc1ccc(S(=O)(=O)n2cnc3ccccc32)c(C)c1 | 81.3% (active) |
| COc1cc(C2C(C#N)=C(N)OC3=C2C(=O)CCC3)c([N+](=O)[O-])cc1OC (configuration not stated) | 52% (active) |
| Cc1ccnc(NC(=O)C(C)n2cc([N+](=O)[O-])cn2)c1 (configuration not stated) | -10.1% (inactive) |
| CCOC(=O)N1CCN(C(=O)C2CCN(Cc3nc(-c4ccccc4C)oc3C)CC2)CC1 | -4.9% (inactive) |
| CC(C)c1ccc(NC(=O)C(c2ccc3c(c2)OCO3)N2CCCCC2)cc1 (configuration not stated) | 10.5% (inactive) |
| Oc1cc2c(cc1C(c1ccc(Cl)c(Cl)c1)N1CCCC1)OCO2 (configuration not stated) | 59.9% (active) |
| COc1ccc2c(c1)CCc1cnc(N)nc1-2 | 60% (active) |
| CCOC(=O)c1ccc(CC(=O)c2ccc(O)cc2O)o1 | -31.2% (inactive) |
| [O-]/C(=C(\C(=S)Nc1cccc2ccccc12)[n+]1ccccc1)c1cccs1 | 65.7% (active) |
| CC(=O)c1cn(CC(=O)Nc2ccc(C)cc2C)c2ccccc12 | -0.4% (inactive) |
| O=C(CSc1nnc(-c2ccc(Cl)s2)o1)N1CCOCC1 | 30.1% (inactive) |
| O=C(NCc1ccccc1)Nc1cccn(Cc2ccccc2Cl)c1=O | 38.2% (inactive) |
| CCCCC(=Nc1ccc(N)cc1)C1=C(O)C(C(=O)OC)C(C)(C)CC1=O (configuration not stated) | 15.5% (inactive) |
| COc1ccc(-c2noc(-c3cccnc3)n2)cc1OC | -11.6% (inactive) |
| CCN1CCN(C(=S)Nc2ccc3nc4n(c(=O)c3c2)CCCCC4)CC1 | -3.2% (inactive) |
| N#CC1=C(N)SC2(CCCCC2)SC1c1ccccc1 (configuration not stated) | -5.5% (inactive) |
| OC(COC1CCCCC1)CN1CCN(c2ccccc2)CC1 (configuration not stated) | 10.6% (inactive) |
| COc1ccc(-n2c(NC(=O)c3ccc(Br)o3)c(C#N)c3nc4ccccc4nc32)cc1 | 66.9% (active) |
| Cc1ccc(CN2CCCNC2=O)cc1 | -2.5% (inactive) |
